Usually AC50 stands for the midpoint of the concentration-response curve, whichever way the signal moves.

Among the data in PubChem BioAssay (EPA / NIEHS) are outcome and AC50 values, retold here.

A structure can be active in one record and inactive in another. Calls of active or inactive are those of the source. How the source made its calls: active means hit-call score of the fitted dose curve at least 0.9, where 1 is the maximum; inactive means score below 0.9.

Read-out in the assay: Thrombomodulin, THBD (gene 7056)
Description: BSK_LPS_Thrombomodulin: BioMAP Diversity Plus: LPS Assay for Thrombomodulin Biomarker Activity (AID 2284296). The conditions noted are these: primary human HUVEC with PBMC. The protocol:
BSK_LPS is a cell-based, multiplexed-readout assay that uses umbilical vein endothelium and peripheral blood mononuclear cells, a human vascular primary cell co-culture, with measurements taken at 24 hours after chemical dosing in a 96-well plate.BSK_LPS_Thrombomodulin is an assay component measured in the BSK_LPS assay. It measures Thrombomodulin antibody related to regulation of gene expression using ELISA technology.Data from the assay component BSK_LPS_Thrombodulin was analyzed at the endpoint, BSK_LPS_Thrombomodulin, in the positive analysis fitting direction relative to DMSO as the negative control and baseline of activity. Using a type of binding reporter, gain or loss-of-signal activity can be used to understand protein changes. To generalize the intended target to other relatable targets, this assay endpoint is annotated to the 'gpcr' intended target family, where the subfamily is 'rhodopsin-like receptor'.
The levels of cell surface (or secreted, indicated by the prefix "s") biomarker endpoints were measured by ELISA. Overt cytotoxicity to cells in confluent adherent cultures (all systems other than the BT system) was assessed by measuring total protein levels using sulforhodamine B (SRB) staining in parallel cultures at the time of biomarker measurements, indicated as SRB endpoints. For proliferation assays for adherent cell types, individual cell types are cultured at sub-confluence and relative cell numbers quantified by SRB staining at time points optimized for each system (48 h: 3C and CASM3C systems; 72 h: BT and HDF3CGF systems; 96 h: SAg system). SRB was performed by staining cells with 0.1% SRB after fixation with 10% TCA and reading wells at 560 nm.Viability and proliferation of PBMC (T cells) was quantified by Alamar Blue reduction for the SAg and BT systems. For PBMC viability (referred to as PBMC Cytotoxicity within the assay endpoint names), cells were plated (75,000/well in a 96-well plate) and then chemical samples added for 1 h before addition of activators, SEB and TSST-1 (20 ng/mL final concentration each). Cells were incubated for 90 h. Then, Alamar Blue (20 uL/well) (Invitrogen, Cat DAL1100) was added for 6 h, and the plates were read with a fluorescence microplate reader at 546/580 nm (excitation/emission). For PBMC proliferation, cells were plated and activated as above but incubated for only 16 h prior to addition of Alamar Blue. Plates were read after 6 h.
`C=C(F)C(=O)OC(C(F)(F)F)C(F)(F)F`: the outcome was inactive.
Regarding `CCCCN(CCO)CCO`, the outcome was inactive.
As to `OCC(F)(OC(F)(F)C(F)(OC(F)(F)C(F)(F)C(F)(F)F)C(F)(F)F)C(F)(F)F` (centres undefined), the outcome was inactive.
For `C=C(C)C(=O)OCCC(F)(F)C(F)(F)C(F)(F)C(F)(F)C(F)(F)C(F)(F)C(F)(F)C(F)(F)F`, the result was inactive.
Turning to `O=C(O)C(F)(F)C(F)(F)C(F)(F)C(F)(F)C(F)(F)C(F)(F)C(F)(F)C(F)F`, the result was inactive.
For `O=S(=O)(O)C(F)(F)C(F)(F)OC(F)(F)C(F)(F)F`, the outcome was inactive.
For `CC(=O)c1ccc(C)cc1`, the result was inactive.
Consider `CCn1cc(C(=O)O)c(=O)c2ccc(C)nc21`, for which the outcome was inactive.
As for `c1ccc(OCCOc2ccccc2)cc1`, the outcome was inactive and the AC50 is 12.3 µM (active).
Regarding `CCCO[Si](OCCC)(OCCC)OCCC`, the outcome was inactive.
With `CC(C)CCCC(C)(C)O`, the result was inactive.
With `CC(C)(CO)CO`, the result was inactive.
On the same count and under the same terms, to `O=C(O)C(F)(F)OC(F)(F)C(F)(F)OC(F)(F)C(F)(F)C(F)(F)C(F)(F)F` belongs “inactive”.
